The values that follow come from ChEMBL document CHEMBL3988442, “University of Dundee, Small-Polar-MMV Screening Library” (2021).

Holding throughout (parameters): scale not given: direction of the effect not stated beside the values
Assay [1] addresses Protein translocase subunit SecA (Escherichia coli (strain K12)) (UniProt P10408). Put plainly: Assay to Identify E. coli SecA ATPase Inhibitors. The class given is functional. To be noted: 30 µM.
Assay [2] addresses T1, Ubiquitin-activating enzyme e1, putative (Leishmania donovani (strain BPK282A1)) (UniProt E9BSI1).
T1 sequence (whole entry): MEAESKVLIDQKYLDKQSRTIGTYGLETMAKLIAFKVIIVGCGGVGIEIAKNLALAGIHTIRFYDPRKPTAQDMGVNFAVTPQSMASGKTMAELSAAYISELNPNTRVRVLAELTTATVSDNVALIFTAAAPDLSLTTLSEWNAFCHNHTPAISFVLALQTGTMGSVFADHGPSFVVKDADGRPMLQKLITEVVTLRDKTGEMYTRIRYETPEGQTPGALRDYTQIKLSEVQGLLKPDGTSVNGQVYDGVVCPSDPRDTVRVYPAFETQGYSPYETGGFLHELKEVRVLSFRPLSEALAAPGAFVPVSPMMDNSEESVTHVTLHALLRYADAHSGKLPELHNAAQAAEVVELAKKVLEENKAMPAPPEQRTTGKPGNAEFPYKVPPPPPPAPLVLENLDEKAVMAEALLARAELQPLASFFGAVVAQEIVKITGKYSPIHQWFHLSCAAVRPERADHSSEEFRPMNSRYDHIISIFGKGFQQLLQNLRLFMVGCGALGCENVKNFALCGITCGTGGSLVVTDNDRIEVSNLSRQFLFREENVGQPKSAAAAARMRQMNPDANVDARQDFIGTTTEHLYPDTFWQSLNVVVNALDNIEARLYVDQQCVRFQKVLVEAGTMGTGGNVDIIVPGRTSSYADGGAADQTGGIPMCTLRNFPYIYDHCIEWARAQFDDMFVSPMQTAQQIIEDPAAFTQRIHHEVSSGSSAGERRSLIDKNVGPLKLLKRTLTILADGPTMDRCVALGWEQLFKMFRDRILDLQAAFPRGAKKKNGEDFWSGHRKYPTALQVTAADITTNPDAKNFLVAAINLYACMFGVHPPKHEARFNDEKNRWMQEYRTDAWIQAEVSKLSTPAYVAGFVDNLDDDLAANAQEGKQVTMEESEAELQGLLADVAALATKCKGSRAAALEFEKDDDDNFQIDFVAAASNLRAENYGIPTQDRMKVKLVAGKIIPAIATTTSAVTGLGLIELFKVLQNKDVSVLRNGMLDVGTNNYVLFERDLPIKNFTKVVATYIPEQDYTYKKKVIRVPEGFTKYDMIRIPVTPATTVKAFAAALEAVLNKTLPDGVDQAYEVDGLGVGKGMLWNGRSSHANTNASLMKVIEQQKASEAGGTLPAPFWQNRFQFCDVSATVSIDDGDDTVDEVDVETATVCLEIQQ
Put plainly: Leishmania donovani Ubiquitin Activating Enzyme (LdE1). To be noted: 30 µM. The class given is functional.

The target of assay [3] is AMP-activated protein kinase, AMPK (Homo sapiens) (UniProt P54646+O43741+P54619+Q9UGJ0+Q9Y478+Q13131+Q9UGI9). Put plainly: AMP-dependent Kinase enzyme assay. An in vitro enzyme assay that detects ADP turnover that is directly proportional to AMPK activity. This uses naive AMPK that is activated during the assay with MK-8722. In kind it is functional. The conditions noted are these: 30 µM.

The target of assay [4] is Sialic acid-binding Ig-like lectin 9 (Homo sapiens) (UniProt Q9Y336). The assay can be described thus: Hs-Siglec9 ALPHAscreen SOP 20170721. To be noted: 10 µM.
Chain of Sialic acid-binding Ig-like lectin 9 (Homo sapiens) (Q9Y336 whole entry): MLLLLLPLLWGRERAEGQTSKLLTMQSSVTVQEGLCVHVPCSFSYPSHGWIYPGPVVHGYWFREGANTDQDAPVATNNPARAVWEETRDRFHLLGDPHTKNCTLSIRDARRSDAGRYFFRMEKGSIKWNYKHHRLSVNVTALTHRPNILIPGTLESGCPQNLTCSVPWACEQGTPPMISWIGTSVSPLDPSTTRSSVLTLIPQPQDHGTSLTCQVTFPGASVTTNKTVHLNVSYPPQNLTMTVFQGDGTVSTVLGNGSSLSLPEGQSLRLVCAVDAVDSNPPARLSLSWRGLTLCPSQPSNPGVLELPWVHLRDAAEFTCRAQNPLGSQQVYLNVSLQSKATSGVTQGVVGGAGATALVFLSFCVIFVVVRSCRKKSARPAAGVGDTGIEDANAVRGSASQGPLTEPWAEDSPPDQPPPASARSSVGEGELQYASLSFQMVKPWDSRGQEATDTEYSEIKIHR
For another assay, the system named is Trypanosoma cruzi. Put plainly: Trypanosoma cruzi phosphomannomutase and mannose-1-phosphate guanylyltransferase assay. The class given is functional. The conditions noted are these: 10 µM.
Assay [5] addresses T2, Arginase-2, mitochondrial (Homo sapiens) (UniProt P78540).
T2 sequence (whole entry): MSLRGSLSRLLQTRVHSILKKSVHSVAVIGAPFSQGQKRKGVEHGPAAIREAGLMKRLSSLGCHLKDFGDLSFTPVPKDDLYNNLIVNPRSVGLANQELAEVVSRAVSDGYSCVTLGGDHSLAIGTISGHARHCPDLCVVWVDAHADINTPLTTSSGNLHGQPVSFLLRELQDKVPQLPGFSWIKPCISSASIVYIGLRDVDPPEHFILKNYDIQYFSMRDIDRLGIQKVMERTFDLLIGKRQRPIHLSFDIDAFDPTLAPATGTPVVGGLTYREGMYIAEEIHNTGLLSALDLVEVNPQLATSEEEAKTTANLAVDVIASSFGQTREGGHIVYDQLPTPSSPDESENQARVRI
Put plainly: in vitro enzyme assay to detect the production of urea directly proportional to the activity of Arginase II. Note: in the data most compounds retested in dose-response had high values. In kind it is functional. To be noted: 33.3 µM.

The target in assay [6] is T3, Proteasome subunit beta (Trypanosoma cruzi) (UniProt O96673).
T3 sequence (whole entry): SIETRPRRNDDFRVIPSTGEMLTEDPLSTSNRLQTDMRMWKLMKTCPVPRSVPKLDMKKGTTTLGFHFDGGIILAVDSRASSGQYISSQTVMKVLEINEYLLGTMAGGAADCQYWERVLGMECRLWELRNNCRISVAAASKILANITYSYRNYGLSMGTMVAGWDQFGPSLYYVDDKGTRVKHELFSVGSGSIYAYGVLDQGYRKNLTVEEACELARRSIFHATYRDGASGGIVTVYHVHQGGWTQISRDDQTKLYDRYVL
Put plainly: Trypanosoma cruzi proteasome chymotrypsin-like activity (TcProtChymo) assay. Note: in the data most compounds retested in dose-response had high values. The conditions noted are these: 9.37 µM. The class given is functional.

Another assay is filed under the species Homo sapiens. Put plainly: To identify inhibition of the IFN signalling (Jak-Stat) pathway via expression of an eGFP reporter gene under the control of an IFN-stimulated response element (ISRE) containing MxA promoter. The class given is functional. The conditions noted are these: 30 µM.
In assay [7] the target is T4, Tyrosyl-tRNA synthetase, putative (Trypanosoma cruzi (strain CL Brener)) (UniProt Q4DSP6).
T4 sequence (whole entry): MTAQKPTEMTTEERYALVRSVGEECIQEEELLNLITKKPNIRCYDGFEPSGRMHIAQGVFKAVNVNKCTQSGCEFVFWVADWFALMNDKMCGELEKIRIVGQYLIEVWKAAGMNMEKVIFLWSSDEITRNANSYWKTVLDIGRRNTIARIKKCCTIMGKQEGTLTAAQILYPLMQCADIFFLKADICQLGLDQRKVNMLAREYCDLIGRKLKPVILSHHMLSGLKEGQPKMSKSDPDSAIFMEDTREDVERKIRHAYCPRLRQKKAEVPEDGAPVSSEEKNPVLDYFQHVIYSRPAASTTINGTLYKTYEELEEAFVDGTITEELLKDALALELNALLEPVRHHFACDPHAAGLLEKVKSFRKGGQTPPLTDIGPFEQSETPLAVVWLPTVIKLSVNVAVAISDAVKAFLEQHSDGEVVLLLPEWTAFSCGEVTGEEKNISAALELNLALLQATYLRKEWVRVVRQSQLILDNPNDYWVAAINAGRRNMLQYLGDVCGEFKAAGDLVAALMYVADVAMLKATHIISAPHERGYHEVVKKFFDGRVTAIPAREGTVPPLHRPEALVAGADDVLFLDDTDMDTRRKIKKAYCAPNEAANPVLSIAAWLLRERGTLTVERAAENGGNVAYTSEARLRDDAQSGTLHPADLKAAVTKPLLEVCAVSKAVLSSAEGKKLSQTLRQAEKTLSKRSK
Put plainly: Trypanosoma cruzi tyrosyl tRNA synthetase (TcYRS) _High Tyrosine SOP. Note: in the data most compounds retested in dose-response had high values. In kind it is functional. To be noted: 30 µM.

The target in assay [8] is T4, Tyrosyl-tRNA synthetase, putative (Trypanosoma cruzi (strain CL Brener)). Put plainly: Trypanosoma cruzi tyrosyl tRNA synthetase (TcYRS) SOP. The class given is functional. The conditions noted are these: 30 µM.
Assay [9] concerns the target Chromo domain-containing protein 1 (Saccharomyces cerevisiae (strain ATCC 204508 / S288c) (Baker's yeast)) (UniProt P32657). The assay can be described thus: ScCHD-1 Enzyme Inhibition Assay. Note: in the data most compounds retested in dose-response had high values. In kind it is functional. The conditions noted are these: 30 µM.

For some of these results: Measured potencies and affinities stand elsewhere.

Chain of Protein translocase subunit SecA (Escherichia coli (strain K12)) (P10408 whole entry): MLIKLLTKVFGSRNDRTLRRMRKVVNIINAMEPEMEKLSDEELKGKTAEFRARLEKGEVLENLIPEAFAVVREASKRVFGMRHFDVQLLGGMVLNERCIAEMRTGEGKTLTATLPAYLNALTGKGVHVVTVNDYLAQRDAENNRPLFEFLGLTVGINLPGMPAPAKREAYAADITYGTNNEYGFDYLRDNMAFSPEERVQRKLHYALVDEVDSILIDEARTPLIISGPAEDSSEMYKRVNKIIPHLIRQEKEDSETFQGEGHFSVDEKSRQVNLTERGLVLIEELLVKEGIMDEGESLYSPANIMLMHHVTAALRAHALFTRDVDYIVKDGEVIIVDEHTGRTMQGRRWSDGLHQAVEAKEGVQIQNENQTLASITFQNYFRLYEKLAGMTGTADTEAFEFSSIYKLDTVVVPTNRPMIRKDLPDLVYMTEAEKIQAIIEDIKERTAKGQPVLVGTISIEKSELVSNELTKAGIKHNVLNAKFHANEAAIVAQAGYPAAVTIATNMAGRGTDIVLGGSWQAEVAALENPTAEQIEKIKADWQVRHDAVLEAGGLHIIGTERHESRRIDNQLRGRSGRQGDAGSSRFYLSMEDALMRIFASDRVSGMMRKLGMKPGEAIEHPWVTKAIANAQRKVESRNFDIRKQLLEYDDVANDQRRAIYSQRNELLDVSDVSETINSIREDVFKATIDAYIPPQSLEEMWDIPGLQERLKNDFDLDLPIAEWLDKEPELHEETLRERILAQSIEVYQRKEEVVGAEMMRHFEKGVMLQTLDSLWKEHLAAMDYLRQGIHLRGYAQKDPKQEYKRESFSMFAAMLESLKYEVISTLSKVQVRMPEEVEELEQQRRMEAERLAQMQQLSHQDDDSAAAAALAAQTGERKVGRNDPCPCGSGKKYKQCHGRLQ
Chain of Chromo domain-containing protein 1 (Saccharomyces cerevisiae (strain ATCC 204508 / S288c) (Baker's yeast)) (P32657 whole entry, the tested form may be a part): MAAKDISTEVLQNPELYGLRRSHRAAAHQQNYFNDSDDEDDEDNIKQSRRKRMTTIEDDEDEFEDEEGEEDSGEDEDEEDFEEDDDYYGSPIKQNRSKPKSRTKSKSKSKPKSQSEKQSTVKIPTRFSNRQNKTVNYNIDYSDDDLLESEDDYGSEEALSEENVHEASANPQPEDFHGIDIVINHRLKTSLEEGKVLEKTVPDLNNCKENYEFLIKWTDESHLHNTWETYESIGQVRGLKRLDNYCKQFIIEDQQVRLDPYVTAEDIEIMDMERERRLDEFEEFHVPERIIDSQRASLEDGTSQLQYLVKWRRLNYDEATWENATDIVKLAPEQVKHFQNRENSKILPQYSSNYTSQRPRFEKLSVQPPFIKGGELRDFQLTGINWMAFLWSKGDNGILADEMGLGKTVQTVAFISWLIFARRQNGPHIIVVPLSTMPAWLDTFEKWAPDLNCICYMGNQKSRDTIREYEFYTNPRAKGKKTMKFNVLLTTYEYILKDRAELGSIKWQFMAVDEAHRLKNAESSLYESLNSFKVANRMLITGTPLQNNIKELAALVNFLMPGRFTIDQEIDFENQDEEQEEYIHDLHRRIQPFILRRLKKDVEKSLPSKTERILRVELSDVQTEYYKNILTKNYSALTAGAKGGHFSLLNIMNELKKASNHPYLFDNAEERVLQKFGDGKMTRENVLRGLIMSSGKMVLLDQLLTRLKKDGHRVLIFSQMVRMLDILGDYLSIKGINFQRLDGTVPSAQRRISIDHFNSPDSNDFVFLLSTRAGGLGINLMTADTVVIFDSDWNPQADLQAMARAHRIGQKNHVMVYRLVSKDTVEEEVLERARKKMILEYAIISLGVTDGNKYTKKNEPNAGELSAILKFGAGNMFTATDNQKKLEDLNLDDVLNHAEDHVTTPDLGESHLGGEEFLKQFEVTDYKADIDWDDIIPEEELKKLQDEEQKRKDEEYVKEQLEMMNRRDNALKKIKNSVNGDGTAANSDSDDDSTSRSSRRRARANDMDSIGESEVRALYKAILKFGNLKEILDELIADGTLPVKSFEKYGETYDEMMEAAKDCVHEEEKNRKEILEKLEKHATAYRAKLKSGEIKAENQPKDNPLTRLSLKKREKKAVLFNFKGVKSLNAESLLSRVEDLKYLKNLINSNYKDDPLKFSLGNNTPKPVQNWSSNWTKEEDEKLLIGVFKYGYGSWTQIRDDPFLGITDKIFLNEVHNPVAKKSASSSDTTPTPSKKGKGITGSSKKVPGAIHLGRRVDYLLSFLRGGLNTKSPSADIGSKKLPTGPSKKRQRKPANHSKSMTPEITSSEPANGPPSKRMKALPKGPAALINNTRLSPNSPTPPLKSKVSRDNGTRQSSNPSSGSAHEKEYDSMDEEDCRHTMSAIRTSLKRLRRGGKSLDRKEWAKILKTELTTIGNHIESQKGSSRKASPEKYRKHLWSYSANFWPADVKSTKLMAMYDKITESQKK

In the case of `Cc1cc(C[C@@H]2COC[C@@H]2NC(=O)CN2CCCN(C)CC2)on1`, the Percent Effect was -3.19% in [1]; 16.4% in [2]; 2.04% in assay [3]; 6.47% in assay [4]; 6.27% in the assay on Trypanosoma cruzi; 4.54% in [5]. Besides, the Percent Effect in [6] was 13.3%; in the assay listed under Homo sapiens, 4.37%; in assay [7], 8.6%; in assay [8], -55%; in [9], -6.96%.
Consider `O=C(NC1CCCC1)N1CCCC(c2nccn2Cc2ccncc2)C1` (stereo unspecified), for which the Percent Effect in assay [1] is -3.14%; in assay [2], 4.17%; in assay [3] it was 2.03%; in assay [4] it was 9.67%; in the assay with Trypanosoma cruzi, 8.07%; in [5] it was -0.883%. The Percent Effect in assay [6] is 7.54%; in the assay listed under Homo sapiens, -38.2%; in assay [7], 4.21%; in assay [8] it was 5.13%; in [9], -4.06%.
Take `CC(C)c1nnc(CN2CCCC2Cn2cncn2)o1` (stereo unspecified): the Percent Effect is -4.03% in assay [1]; 18.2% in assay [2]; -9.21% in assay [3]; 3.1% in [4]; 5.99% in the assay on Trypanosoma cruzi; 3.92% in assay [5]. Moreover, the Percent Effect in assay [6] was 10.3%; in the assay listed under Homo sapiens it was -4.77%; in [7] it was 6.8%; in [8], 24.4%; in assay [9] it was -9.98%.
Take `COc1cccc2c1OCC(NC(=O)NC1CCN(C3CC3)CC1)C2` (stereo unspecified): the Percent Effect in assay [1] is -3.95%; in assay [2], 0%; in assay [3], 4.77%; in assay [4], 0.911%; in the assay with Trypanosoma cruzi it was 4.77%; in assay [5], 0%. Also, the Percent Effect in assay [6] is 10.6%; in the assay filed under Homo sapiens, 3.27%; in assay [7], 6.38%; in [8], 7.79%; in assay [9], -0.292%.
On to `CCc1nnc(CN2CCN(C(=O)c3ccccn3)CC2)o1`, for which the Percent Effect in assay [1] is 0.554%; in assay [2], 10.4%; in [3] it was 1.99%; in assay [4], -1.91%; in the assay on Trypanosoma cruzi, -0.881%; in assay [5], 6.53%. In addition, the Percent Effect in assay [6] was 4.45%; in the assay listed under Homo sapiens it was 24.1%; in assay [7], 5.71%; in assay [8], 9.41%; in [9], -20.1%.
Consider `Cc1cccc(OCCC(=O)N2CCCN(C(N)=O)CC2)c1C`, for which the Percent Effect in assay [1] was -5.63%; in assay [2], -63.3%; in [3], -5.53%; in [4], -0.36%; in the assay with Trypanosoma cruzi it was -9.54%; in assay [5] it was 3.8%. Moreover, the Percent Effect is 3.85% in assay [6]; 27.5% in the assay filed under Homo sapiens; -3.45% in [7]; -8.86% in assay [8]; -6.9% in [9].
`Cn1cc(C2CCCN2Cc2csc(-c3ccsc3)n2)cn1` (stereo unspecified): the Percent Effect in assay [1] was -1.56%; in assay [2] it was -2.53%; in [3], -11.2%; in [4] it was 3.12%; in the assay on Trypanosoma cruzi, -7.46%; in assay [5] it was 0.76%. The Percent Effect in assay [6] was 3.36%; in the assay listed under Homo sapiens, 8.82%; in assay [7] it was -24.1%; in assay [8], 3.8%; in [9] it was -2%.
For `Cn1cc(Br)c(=O)c(NS(=O)(=O)c2cc(F)ccc2Cl)c1`, the Percent Effect in assay [1] is -3.11%; in assay [2], 2.7%; in assay [3] it was -8.02%; in assay [4] it was 5.84%; in the assay on Trypanosoma cruzi it was 9.07%; in [5], -2.38%. Also, the Percent Effect was 13.3% in assay [6]; 6.19% in the assay filed under Homo sapiens; 0.529% in assay [7]; -2.44% in [8]; -0.642% in assay [9].
On to `Cc1ncsc1C(=O)NCc1cccs1`, for which the Percent Effect in assay [1] was 0.275%; in assay [2], 16.2%; in [3] it was -1.61%; in assay [4] it was 5.83%; in the assay on Trypanosoma cruzi it was 0.464%; in assay [5], 0.185%. Besides, the Percent Effect is 14% in assay [6]; 21.8% in the assay filed under Homo sapiens; 6.93% in assay [7]; 23.2% in assay [8]; -4.46% in [9].
Consider `Cc1noc(CN2CCOC(CN(C)C)C2)n1` (stereo unspecified), for which the Percent Effect in assay [1] is -2.18%; in [2], 24.3%; in assay [3], 0.532%; in assay [4] it was -4.95%; with Trypanosoma cruzi, 5.11%; in assay [5] it was 2.77%. Further, the Percent Effect in assay [6] was 11.3%; in the assay filed under Homo sapiens, 22.3%; in [7] it was 5.94%; in assay [8], 18.3%; in assay [9], -7.83%.
Take `Cc1ncsc1C(=O)N(C)CCc1ccncc1`: the Percent Effect is -2.19% in assay [1]; 2.63% in [2]; 9.05% in [3]; 3.98% in assay [4]; -0.564% in the assay on Trypanosoma cruzi; 0% in [5]. In addition, the Percent Effect in assay [6] was -1.84%; in the assay filed under Homo sapiens, 16.7%; in assay [7], 2.45%; in assay [8], 4.88%; in assay [9] it was 5.09%.
